Source: PubChem
Rows were chosen to be rich in hits. Some 19% of all compounds tested hit in one or more screens of this group.
HT1080-NT tox: kills 2HG-producing HT-1080-NT fibrosarcoma cells | HT-1080-NT fibrosarcoma viability, CellTiter-Glo ATP luminescence, 48 h | AID 686970 | Potency, µM (series often up to 46.1 µM), without a hit: at the top dose activity, negative = less viability, hits mostly cytotoxic | 1.6% of 360,000 active;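 note: NT is the 2HG producing partner of a matched IDH1 knockdown line; 0% = DMSO-treated cells and -100% = media-only wells without cells; nearly all actives have a fitted effect of over 55% in size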
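Viability by CellTiter-Glo luminescence after 48 h compound exposure at 37C of HT-1080-NT cells (750/well, RPMI, 5% FBS). % activity scaled between DMSO wells and medium-only wells, then curve-fitted and categorized by curve class.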
TDP1 cell noCPT: qHTS for Inhibitors of human tyrosyl-DNA phosphodiesterase 1 (TDP1): qHTS in cells in absence of CPT | DT40 Tdp1-/- hTDP1 cells, no CPT, ATP luminescence, 48 h | Potency, µM (top dose mostly 46.2 µM), inactives show at the top dose activity change, negative = growth inhibition, most hits filed as inhibitors | 15% of 420,000 active | AID 686978, 2013; note: nearly all actives have a fitted effect of over 55% in size
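Chicken DT40 Tdp1-/- cells stably complemented with human TDP1 were seeded at 400 cells/well with DMSO in place of 20 nM camptothecin. After compound pinning, cells grew at least 48 hr at 37 °C; viability read by CellTiter-Glo luminescence.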
HT1080 IDH1KD tx: HT-1080 IDH1 knockdown cell toxicity (counter line) | 2% of 360,000 active | Potency, µM (doses to about 46.1 µM), for inactives: top-dose activity, negative = toxicity, actives largely listed as cytotoxic | HT-1080 IDH1 knockdown viability, ATP luminescence, 48 h;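 note: 0% = DMSO wells and -100% = cell-free medium wells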
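In this qHTS, HT-1080 cells depleted of IDH1 are exposed for 48 h at 37 °C to compound titrations. Toxicity is scored from CellTiter-Glo luminescence, with DMSO as full viability and medium alone as none.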
KB-3-1 cytotox: KB-3-1 parental cell cytotoxicity | KB-3-1 viability, CellTiter-Glo ATP luminescence, 72 h | 1.4% of 400,000 active | AID 1347075 | Potency, µM (top dose mostly 46.1 µM), hits mostly cytotoxic; note: nearly all actives have a fitted effect of over 60% in size
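Cells are dispensed, compounds pinned in, plates held at 37 °C for 72 h, then CellTiter-Glo is added and luminescence read after 10 minutes. Cell line: parental KB-3-1 in phenol-red-free DMEM, 10% FBS.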
TDP1 cell CPT: DT40-hTDP1 cell growth loss with CPT; chicken DT40 Tdp1-/-;hTDP1 cells + 20 nM CPT, ATP luminescence, 48 h; Potency, µM (titrated, usually from 46.2 µM), inactives show top-dose activity change, negative = growth inhibition, usual class: inhibitors; 12% of 420,000 active; AID 686979; note: nearly all actives have a fitted effect of over 55% in size
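Cell growth measured by CellTiter-Glo luminescence after a minimum 48 h, 37 C compound exposure with 20 nM CPT in Tdp1-knockout DT40 cells stably expressing hTDP1, seeded 400/well; qHTS titration format.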
KB-V1 cytotox: kills drug-selected multidrug resistant KB-V1 cells | KB-V1 MDR cells viability, CellTiter-Glo, 72 h | Potency, µM (top dose mostly 46.1 µM), hits mostly cytotoxic | 3.4% of 400,000 active | AID 1347076; note: nearly all actives have a fitted effect of over 60% in size
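KB-V1, DMEM (no phenol red) + 10% FBS; cpd pin-transferred, titration series; 72 h, 37 degrees C; CellTiter-Glo, luminescence. Data normalized, curve-fit.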
* hit, by the source's call. Calls come from the whole dose curve; as a rule, active = well fitted curve in the direction sought with a large enough effect; inconclusive = small, poorly fitted or top-dose-only effect, or another doubt; inactive = no such curve, though single readings can be large; an effect the other way counts as inactive or inconclusive. Unless noted, % is set by controls: 0 for no effect and ±100 for the full control effect; potency is the fitted concentration of half-maximal effect.

`COc1ccc2cc(CCNC(=O)c3cc4ccccc4o3)c(=O)[nH]c2c1` gave HT1080-NT tox -2.7%, TDP1 cell noCPT inconclusive, HT1080 IDH1KD tx -2.1%, KB-3-1 cytotox inactive, TDP1 cell CPT 20.6µM* and KB-V1 cytotox inactive.
For Cc1cc(C)cc(NC(=O)CSc2nc3nc(C)cc(C)n3n2)c1 the results were HT1080-NT tox -2.1%, TDP1 cell noCPT inconclusive, HT1080 IDH1KD tx 1.2%, KB-3-1 cytotox inactive, TDP1 cell CPT inconclusive and KB-V1 cytotox 18.4µM*.
COC(=O)c1cccc(NC2=NS(=O)(=O)c3ccccc32)c1 was read as TDP1 cell noCPT inconclusive, KB-3-1 cytotox inactive, TDP1 cell CPT inconclusive and KB-V1 cytotox inconclusive.
Screening Cc1ccc(C2(C)NC(=O)N(CC(=O)N3CCc4ccccc43)C2=O)cc1 (configuration not stated) returned HT1080-NT tox -9.9%, TDP1 cell noCPT -23.9%, HT1080 IDH1KD tx -2.0%, KB-3-1 cytotox inactive, TDP1 cell CPT -28.2% and KB-V1 cytotox inconclusive.
CCCC[C@@H]1C[C@H]1[C@@H](NC(=O)c1ccco1)c1ccc(Cl)cc1 was read as HT1080-NT tox -27.7%, TDP1 cell noCPT inconclusive, HT1080 IDH1KD tx -16.6%, KB-3-1 cytotox inactive, TDP1 cell CPT inconclusive and KB-V1 cytotox inactive.
For Cc1ccc(S(=O)(=O)Cc2ccc(C(=O)N3CCN(c4ccccn4)CC3)o2)cc1 the results were HT1080-NT tox -4.5%, TDP1 cell noCPT inconclusive, HT1080 IDH1KD tx -3.9%, KB-3-1 cytotox inactive, TDP1 cell CPT 11.6µM* and KB-V1 cytotox inconclusive.
Nc1nc(Nc2cccc(Cl)c2)nc(NCc2ccco2)c1[N+](=O)[O-] was read as HT1080-NT tox inconclusive, TDP1 cell noCPT inconclusive, HT1080 IDH1KD tx 16.4µM*, KB-3-1 cytotox 16.4µM*, TDP1 cell CPT -22.5% and KB-V1 cytotox inconclusive.
`O=C(NCC(c1cccnc1)N1CCc2ccccc21)C(=O)Nc1ccccc1F` (configuration not stated) gave TDP1 cell noCPT inconclusive, KB-3-1 cytotox inactive, TDP1 cell CPT 7.31µM* and KB-V1 cytotox inactive.
Screening NC(=O)CSc1nc2cc([N+](=O)[O-])ccc2n1-c1cccc(C(F)(F)F)c1 returned HT1080-NT tox 2.3%, TDP1 cell noCPT inconclusive, HT1080 IDH1KD tx 0.8%, KB-3-1 cytotox inactive, TDP1 cell CPT inconclusive and KB-V1 cytotox 6.51µM*.
O=C(c1ccc2c(c1)N(Cc1ccc(F)cc1)C(=O)c1ccccc1S2(=O)=O)N1CCN(Cc2ccccc2)CC1 was read as TDP1 cell noCPT 8.2µM*, KB-3-1 cytotox inactive, TDP1 cell CPT 11.6µM* and KB-V1 cytotox inconclusive.
Cc1ccc(-c2cc(-c3ccccc3C)[nH]n2)c(O)c1 was read as HT1080-NT tox 20.6µM*, TDP1 cell noCPT inconclusive, HT1080 IDH1KD tx 18.4µM*, KB-3-1 cytotox 20.6µM*, TDP1 cell CPT inconclusive and KB-V1 cytotox 13µM*.
For Cc1nn(C)c(C)c1S(=O)(=O)N(CC(=O)NCCc1ccccc1)c1ccc(C(C)C)cc1 the results were TDP1 cell noCPT inconclusive, KB-3-1 cytotox inactive, TDP1 cell CPT inconclusive and KB-V1 cytotox inactive.
CCc1ccc(/C=C/C(=O)c2c(C)cc(C)[nH]c2=O)cc1 was read as HT1080-NT tox 14.6µM*, TDP1 cell noCPT 16.4µM*, HT1080 IDH1KD tx 23.1µM*, KB-3-1 cytotox 23.1µM*, TDP1 cell CPT 16.4µM* and KB-V1 cytotox inconclusive.
For O=C(CSc1nc(-c2ccccc2)no1)N1CCN(c2ccccc2F)CC1 the results were TDP1 cell noCPT -12.6%, KB-3-1 cytotox inactive, TDP1 cell CPT -27.9% and KB-V1 cytotox inactive.
`Cc1sc2ncnc(SCC(=O)N(C(C)C)C(C)C)c2c1C` gave HT1080-NT tox 9.0%, TDP1 cell noCPT -6.9%, HT1080 IDH1KD tx 12.9%, KB-3-1 cytotox inactive, TDP1 cell CPT 19.9% and KB-V1 cytotox inactive.
CC(=O)N1CCC2(CC1)CCN(c1ccccn1)CC2 was read as TDP1 cell noCPT -25.5% and TDP1 cell CPT -0.4%.
Screening Cc1cn([C@H]2C[C@H](O)[C@@H](CNS(=O)(=O)N3CCCC3)O2)c(=O)[nH]c1=O returned HT1080-NT tox 1.1%, TDP1 cell noCPT -1.0%, HT1080 IDH1KD tx 5.7%, KB-3-1 cytotox inactive, TDP1 cell CPT -18.1% and KB-V1 cytotox inactive.
For CC1CCN(S(=O)(=O)c2cc(C(=O)N3CCN(c4ccccc4F)CC3)n(C)c2)CC1 the results were TDP1 cell noCPT inconclusive, KB-3-1 cytotox inactive, TDP1 cell CPT inconclusive and KB-V1 cytotox inconclusive.
For CC(C)CC1NC(=O)c2cccnc2-n2c1nc1cc(F)c(F)cc1c2=O (configuration not stated) the results were HT1080-NT tox 11.2%, TDP1 cell noCPT -32.3%, HT1080 IDH1KD tx 6.5%, KB-3-1 cytotox inactive, TDP1 cell CPT -25.5% and KB-V1 cytotox inactive.
For Cc1ccc(C)c(CN2CCCN(CC(=O)Nc3ccc(C)c(C)c3)S2(=O)=O)c1 the results were TDP1 cell noCPT 16.4µM*, KB-3-1 cytotox inactive, TDP1 cell CPT inconclusive and KB-V1 cytotox inactive.
Cc1ccc(CNC(=O)c2c(-c3ccc(F)cc3F)noc2C)o1 was read as TDP1 cell noCPT -25.9%, KB-3-1 cytotox inactive, TDP1 cell CPT -25.0% and KB-V1 cytotox inactive.
Screening O=C(NNC1=Nc2ccccc2SC1)c1ccccc1F returned HT1080-NT tox -19.0%, TDP1 cell noCPT inconclusive, HT1080 IDH1KD tx -28.5%, KB-3-1 cytotox inactive, TDP1 cell CPT inconclusive and KB-V1 cytotox inconclusive.
Screening CCCCCCC(C)NC(=S)Nc1cc(S(=O)(=O)N(C)C)ccc1C (configuration not stated) returned HT1080-NT tox -10.6%, TDP1 cell noCPT 23.1µM*, HT1080 IDH1KD tx inconclusive, KB-3-1 cytotox inconclusive, TDP1 cell CPT inconclusive and KB-V1 cytotox inconclusive.
`Cc1ccc(S(=O)(=O)N(C)C)cc1NC(=O)C(C)N(C)CCOc1ccc(Cl)cc1` (configuration not stated) gave HT1080-NT tox -1.8%, TDP1 cell noCPT 29.1µM*, HT1080 IDH1KD tx -20.9%, KB-3-1 cytotox inactive, TDP1 cell CPT inconclusive and KB-V1 cytotox inconclusive.
